From PubChem BioAssay (Tox21) come the findings set out here.

A short description of assay [1]: Nuclear factor erythroid 2-related factor 2/antioxidant responsive element (Nrf2/ARE) small molecule agonists: qHTS cell viability counter screen in human keratinocytes (AID 1919968; active = well fitted curve in the direction sought with a large enough effect in the repeat runs; an effect the other way counts as inactive or inconclusive; note: nearly all actives have a fitted effect of over 55% in size; note: potency is the fitted concentration of half-maximal effect). In a few lines: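 Cells of the KeratinoSens line were plated at 1,500 per well and left for 5 h before compound transfer from DMSO stocks. After a 23 h incubation (37 C, 5% CO2), CellTiter-Fluor was added. Signal was taken as fluorescence intensity 1 h later.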
(In general: In qHTS, concentration-response curves come from the screen itself.)

Assay [2] can be described thus: Nuclear factor erythroid 2-related factor 2/antioxidant responsive element (Nrf2/ARE) small molecule agonists: luciferase reporter gene qHTS assay in human keratinocytes (AID 1919969). Note: nearly all actives have a fitted effect of over 35% in size. Note: potency is the fitted concentration of half-maximal effect.
In assay [3] the target is Gonadotropin-releasing hormone receptor (Homo sapiens) (UniProt P30968). In words: Human gonadotropin-releasing hormone receptor (GnRHR) small molecule agonists, calcium flux assay in GnRHR-HEK293 cells (AID 1920063). Note: nearly all actives have a fitted effect of over 35% in size. Put shortly:
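Compounds dissolved in DMSO are pin-transferred onto dye-loaded GnRHR-HEK293 cells, which were seeded 18 h before at 37 C/5% CO2. Calcium signal is read as fluorescence intensity at 1 s intervals for 3 min.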

The target of assay [4] is KiSS-1 receptor (Homo sapiens) (UniProt Q969F8). As to the kind of experiment: Human kisspeptin (KISS1R) small molecule agonists, calcium flux assay in KISS1R-HEK293 cells (AID 1920064; active = well fitted curve in the direction sought with a large enough effect in the repeat runs; an effect the other way counts as inactive or inconclusive). In a few lines: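 Cell line: HEK293, stable human KISS1R. Dye loading 1 h at 37 C after 18 h culture. Read: kinetic fluorescence, 480/540 nm, 3 min at 1 s intervals.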
Assay [5] can be described thus: p53 small molecule agonists, cell-based qHTS assay with human liver microsomes (AID 1963577). In a few lines: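 Compounds act here after metabolic activation: human liver microsomes and NADPH, both at 0.5 mg/mL final, were co-added to p53RE-bla cells. Incubation ran 16 h at 37 C, followed by LiveBLAzer detection.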
Assay [6] can be described thus: p53 small molecule agonists, cell-based qHTS assay with rat liver microsomes (AID 1963578). In a few lines:
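Read-out is beta-lactamase reporter fluorescence (LiveBLAzer, 2 h, room temperature, dark) in p53RE-bla cells treated 16 h at 37 C with compound, rat liver microsomes and NADPH, both 0.5 mg/mL final.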

The nature of assay [7]: p53 small molecule agonists, cell-based qHTS assay with human liver microsomes: qHTS cell viability counter screen (AID 1963579). Note: nearly all actives have a fitted effect of over 45% in size. Put shortly: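 Cells carrying the p53 response-element beta-lactamase reporter are treated for 16 h at 37 C with test compounds in the presence of human liver microsomes and NADPH (both 0.5 mg/mL final); ATP-based CellTiter-Glo luminescence then reports viability.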

Assay [8] is described as follows: p53 small molecule agonists, cell-based qHTS assay with rat liver microsomes: qHTS cell viability counter screen (AID 1963580). Note: nearly all actives have a fitted effect of over 45% in size. Put shortly:
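Cytotoxicity counter screen: intracellular ATP measured by CellTiter-Glo luminescence in the same wells as the beta-lactamase reporter read, on HCT-116 p53RE-bla cells exposed 16 h at 37 C to compounds with rat liver microsomes and NADPH, each 0.5 mg/mL final.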

A short description of assay [9]: p53 small molecule agonists, cell-based qHTS assay: qHTS cell viability counter screen (AID 1963581). Note: nearly all actives have a fitted effect of over 45% in size. Put shortly: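 ATP content measured by luminescence in HCT-116 p53RE-bla cells treated 16 h at 37 C, same wells as the reporter screen.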
For assay [10], the target named is 5-hydroxytryptamine receptor 2A (Homo sapiens) (UniProt P28223). In words: 5-hydroxytryptamine receptor 2A (HTR2A) small molecule antagonists, cell-based qHTS assay (AID 1963586). Note: nearly all actives have a fitted effect of over 45% in size. Note: potency is the fitted concentration of half-maximal effect. In a few lines:
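CHO cells stably expressing human HTR2A were plated for 18 h at 37 C, then loaded with calcium dye for 1 h. Compounds were preincubated 5 min at room temperature before DOI (4 nM solution) was added. Kinetic fluorescence was read for 3 min.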

Assay [11] has the same target. In words: 5-hydroxytryptamine receptor 2A (HTR2A) small molecule agonists, cell-based qHTS assay (AID 1963587). Note: nearly all actives have a fitted effect of over 30% in size. Note: potency is the fitted concentration of half-maximal effect. Put shortly:
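CHO cells stably expressing human HTR2A, plated 18 h, loaded with calcium dye 1 h at 37 C. Agonist mode: compounds added and intracellular calcium fluorescence recorded kinetically for 2 min at 1 sec intervals.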

The target of assay [12] is Muscarinic acetylcholine receptor M1 (Homo sapiens) (UniProt P11229). In words: Cholinergic receptor muscarinic 1 (CHRM1) small molecule antagonists, cell-based qHTS assay (AID 1963588). Note: nearly all actives have a fitted effect of over 40% in size. In a few lines: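 Compounds were tested at 15 concentrations in three independent runs. Dye-loaded CHRM1-CHO cells were exposed 5 min at room temperature before stimulation by acetylcholine added at 50nM. Intracellular calcium was read kinetically on FDSS for 3 min.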

Assay [13] has the same target. In words: Cholinergic receptor muscarinic 1 (CHRM1) small molecule agonists, cell-based qHTS assay (AID 1963589). Note: nearly all actives have a fitted effect of over 35% in size. Put shortly:
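Homogeneous fluorescence calcium flux, agonist mode. Human M1-expressing CHO cells; compound dosed at 15 concentrations, three independent runs; signal sampled every 1 sec.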

A short description of assay [14]: cAMP Responsive Elements (CRE) small molecule agonists, cell-based qHTS assay (AID 1963590). In a few lines: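 HEK 293T cells stably bearing CRE-bla were plated at 2,000 cells per well and rested 18 h. Compounds, positive controls or DMSO were added for 3 h at 37 C. LiveBLAzer B/G substrate was then loaded for 2 h at room temperature.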
The nature of assay [15]: cAMP Responsive Elements (CRE) small molecule antagonists, cell-based qHTS assay (AID 1963591; active = well fitted inhibition curve with a large enough effect in the signal ratio in the repeat runs, not every such curve was filed as active; the % refers to the signal ratio). In a few lines: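 First, CRE-bla HEK293T cells settled 18 h at 37 C. Next, compound and 0.25 uM final NKH477 were applied for 3 h. Last, LiveBLAzer B/G substrate was loaded for 2 h at room temperature.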
Assay [16] concerns the target Beta-2 adrenergic receptor (Homo sapiens) (UniProt P07550). In words: Adrenergic beta2 receptor (ADRB2) small molecule antagonists, cell-based qHTS assay (AID 1963592). Note: series mostly up to about 92 µM; nearly all actives have a fitted effect of over 50% in size. Put shortly: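 Assay format: CHO-ADRB2 cells, 18-20hr seeding at 37C/5% CO2, then compound plus 1nM isoproterenol agonist mix for 0.5hr RT. Homogeneous time-resolved fluorescence cAMP detection after 1hr, expressed as 665/615 nm ratio.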

The target is the same in assay [17]. In words: Adrenergic beta2 receptor (ADRB2) small molecule agonists, cell-based qHTS assay (AID 1963593).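 Note: CHO cells stably overexpressing human ADRB2.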 In a few lines: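 CHO cells stably over-expressing ADRB2 were plated overnight at 37C, then dosed with compounds plus a stimulation mix containing 100uM IBMX and 25uM Ro-20-1724 for 0.5hr at room temperature. cAMP was measured by HTRF competition, 1hr.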

Assay [18] deals with D(2) dopamine receptor (Homo sapiens) (UniProt P14416). In words: Dopamine D2 receptor (DRD2) small molecule agonists, cell-based qHTS assay (AID 1963594). Note: nearly all actives have a fitted effect of over 35% in size. Put shortly:
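HEK293 cells stably expressing human DRD2, pre-treated with PDE inhibitor Ro20-1724 (0.1 mM final) and compound 10 min at room temperature, then stimulated with NKH477 (200nM […]) for 30 min. cAMP read by HTRF (665/620 nm).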

The target is the same in assay [19]. In words: Dopamine D2 receptor (DRD2) small molecule antagonists, cell-based qHTS assay (AID 1963595; active = well fitted inhibition curve with a large enough effect in the signal ratio in the repeat runs, with a control signal flat; the % refers to the signal ratio). Put shortly:
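Antagonist mode in DRD2-HEK293 cells: after compound addition with 0.1 mM Ro20-1724, cells received quinpirole (12 nM) and NKH477 (200 nM) for 30 min at room temperature; HTRF cAMP read after 1 h detection.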

A short description of assay [20]: G protein-coupled receptor (GPCR) small molecule agonists, calcium flux assay: HEK293 wild type cell line counter screen (AID 1920065). Put shortly:
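Tox21 10K compounds, 15 concentrations each in triplicate, pin-transferred in DMSO onto dye-loaded cells; kinetic read at 480/540 nm for 3 min, 1 s intervals.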
For orientation: A change in cytosolic calcium serves as a functional read-out for many receptors and channels.

Molecules are shown by their SMILES. Values joined by “and” are separate entries in the source; they are usually repeats but may differ in a detail not shown here. Equal entries are not always repeated. Results filed as inconclusive are left out. A structure can be active in one record and inactive in another. Active and inactive are the calls of the source. Unless noted, calls come from the whole dose curve.

Chain of 5-hydroxytryptamine receptor 2A (Homo sapiens) (P28223 whole entry, looked up): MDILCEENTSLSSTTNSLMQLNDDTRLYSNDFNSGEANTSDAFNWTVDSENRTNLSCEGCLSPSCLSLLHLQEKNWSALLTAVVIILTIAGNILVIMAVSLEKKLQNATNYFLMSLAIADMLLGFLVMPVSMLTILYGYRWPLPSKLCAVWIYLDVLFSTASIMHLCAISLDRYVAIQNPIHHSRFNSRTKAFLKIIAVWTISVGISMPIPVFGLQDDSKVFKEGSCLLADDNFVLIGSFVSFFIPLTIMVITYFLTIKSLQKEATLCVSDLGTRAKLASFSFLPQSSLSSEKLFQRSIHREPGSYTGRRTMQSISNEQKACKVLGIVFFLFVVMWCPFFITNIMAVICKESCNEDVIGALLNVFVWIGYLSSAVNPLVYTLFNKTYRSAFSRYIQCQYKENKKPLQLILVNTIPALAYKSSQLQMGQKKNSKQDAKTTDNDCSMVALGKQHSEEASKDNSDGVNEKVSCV
Chain of Gonadotropin-releasing hormone receptor (Homo sapiens) (P30968 whole entry, looked up): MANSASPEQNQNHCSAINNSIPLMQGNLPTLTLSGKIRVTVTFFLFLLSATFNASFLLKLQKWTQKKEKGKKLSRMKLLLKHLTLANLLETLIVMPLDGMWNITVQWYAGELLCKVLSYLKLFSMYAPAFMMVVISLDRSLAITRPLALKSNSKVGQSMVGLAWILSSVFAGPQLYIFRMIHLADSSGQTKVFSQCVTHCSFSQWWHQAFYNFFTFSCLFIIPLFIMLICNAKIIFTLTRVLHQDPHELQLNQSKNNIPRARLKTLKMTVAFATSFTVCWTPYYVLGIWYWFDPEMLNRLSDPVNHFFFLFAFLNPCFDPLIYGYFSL
Chain of KiSS-1 receptor (Homo sapiens) (Q969F8 whole entry, looked up): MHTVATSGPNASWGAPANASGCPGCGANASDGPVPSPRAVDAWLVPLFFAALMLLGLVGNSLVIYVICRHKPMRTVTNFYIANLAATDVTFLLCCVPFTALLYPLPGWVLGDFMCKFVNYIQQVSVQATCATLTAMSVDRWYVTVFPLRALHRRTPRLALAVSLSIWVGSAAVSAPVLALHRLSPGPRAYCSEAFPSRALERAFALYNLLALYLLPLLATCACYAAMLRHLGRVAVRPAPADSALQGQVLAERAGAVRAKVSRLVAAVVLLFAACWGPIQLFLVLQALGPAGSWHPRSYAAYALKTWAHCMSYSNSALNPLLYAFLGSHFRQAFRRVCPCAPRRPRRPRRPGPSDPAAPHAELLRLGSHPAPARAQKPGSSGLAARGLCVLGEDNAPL
Chain of D(2) dopamine receptor (Homo sapiens) (P14416 whole entry, looked up): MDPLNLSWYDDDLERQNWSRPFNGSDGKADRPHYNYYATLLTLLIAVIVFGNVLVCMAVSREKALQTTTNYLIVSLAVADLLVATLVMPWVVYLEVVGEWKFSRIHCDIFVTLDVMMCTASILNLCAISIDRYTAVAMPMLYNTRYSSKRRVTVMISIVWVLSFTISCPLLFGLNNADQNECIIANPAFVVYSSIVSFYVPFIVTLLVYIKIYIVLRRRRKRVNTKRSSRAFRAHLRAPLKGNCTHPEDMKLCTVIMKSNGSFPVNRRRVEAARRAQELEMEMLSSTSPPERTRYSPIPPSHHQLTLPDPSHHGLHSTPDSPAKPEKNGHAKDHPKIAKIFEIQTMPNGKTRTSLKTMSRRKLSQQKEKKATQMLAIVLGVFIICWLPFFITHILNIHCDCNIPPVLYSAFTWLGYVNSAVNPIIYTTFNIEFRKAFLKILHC
Chain of Beta-2 adrenergic receptor (Homo sapiens) (P07550 whole entry, looked up): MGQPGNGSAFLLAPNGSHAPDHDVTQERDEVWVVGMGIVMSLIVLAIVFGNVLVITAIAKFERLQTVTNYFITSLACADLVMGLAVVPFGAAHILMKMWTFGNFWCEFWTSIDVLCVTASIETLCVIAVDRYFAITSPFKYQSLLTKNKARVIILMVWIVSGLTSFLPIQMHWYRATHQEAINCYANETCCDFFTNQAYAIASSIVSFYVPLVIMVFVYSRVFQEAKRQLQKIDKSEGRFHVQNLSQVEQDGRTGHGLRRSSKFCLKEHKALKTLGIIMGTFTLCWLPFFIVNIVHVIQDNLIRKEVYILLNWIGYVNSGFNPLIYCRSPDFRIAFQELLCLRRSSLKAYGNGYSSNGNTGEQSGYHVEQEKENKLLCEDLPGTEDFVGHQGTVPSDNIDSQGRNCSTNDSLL
Chain of Muscarinic acetylcholine receptor M1 (Homo sapiens) (P11229 whole entry, looked up): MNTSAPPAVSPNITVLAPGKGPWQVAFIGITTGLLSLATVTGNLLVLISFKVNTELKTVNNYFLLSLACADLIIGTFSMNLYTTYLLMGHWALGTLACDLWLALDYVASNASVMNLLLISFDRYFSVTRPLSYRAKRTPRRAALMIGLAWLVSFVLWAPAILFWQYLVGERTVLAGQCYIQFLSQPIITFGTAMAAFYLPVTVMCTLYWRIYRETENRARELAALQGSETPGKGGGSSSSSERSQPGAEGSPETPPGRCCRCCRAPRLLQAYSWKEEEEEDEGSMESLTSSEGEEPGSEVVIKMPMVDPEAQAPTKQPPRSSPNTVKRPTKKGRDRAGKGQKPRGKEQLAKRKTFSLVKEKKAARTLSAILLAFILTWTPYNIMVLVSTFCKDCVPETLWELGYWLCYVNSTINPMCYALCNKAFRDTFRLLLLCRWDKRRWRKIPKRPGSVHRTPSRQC

Take `CCCCCC1C(=O)CCC1CC(=O)OC` (stereo not given): the Potency entry in assay [1], in assay [2], in [3], in assay [4], in [5] and in [6] was “inactive” throughout. The Potency entry in assay [7], in [8], in [9], in assay [10], in assay [11] and in assay [12] was “inactive” each time. The Potency entry in assay [13], in [14], in [15], in assay [16], in assay [17] and in [18] was “inactive” in each case. Besides, the Potency entry in [19] is “inactive”.
For the compound `Cn1cc[nH]c1=S`, the Potency in assay [1] is 54.4 µM (active) and inactive; in assay [2], 27.3 µM (active) and inactive. The Potency entry in assay [3], in [4], in assay [20], in assay [14], in [15] and in assay [16] was “inactive” in each case. For the same compound, the Potency entry in assay [17], in assay [18] and in assay [19] was “inactive” in each case.
On to `NC(N)=NC(=O)c1nc(Cl)c(N)nc1N`, for which the Potency entry in [1], in [2], in [3], in [4], in assay [5] and in [6] was “inactive” throughout. Also, the Potency result in assay [7], in assay [8], in assay [9], in assay [14], in assay [15] and in [16] was “inactive” in each case. Besides, the Potency result in assay [17], in assay [18] and in assay [19] was “inactive” throughout.
Regarding `C[C@]12C[C@H](O)[C@H]3[C@@H](CCC4=CC(=O)CC[C@@]43C)[C@@H]1CC[C@@H]2C(=O)CO`, the Potency result in assay [1], in assay [2], in [3], in assay [4], in assay [5] and in assay [6] was “inactive” in each case. Moreover, the Potency entry in assay [7], in [8], in assay [9], in assay [10], in [11] and in [12] was “inactive” throughout. Further, the Potency result in [13], in assay [16], in assay [17], in [18] and in assay [19] was “inactive” in each case.
For the compound `NCCNc1cccc2ccccc12`, the Potency is 54.4 µM (active) and inactive in [1]; 2.9 nM (active) in assay [10]; 389 nM (active) and 1.2 nM (active) and 19 nM (active) in [11]. The Potency entry in [2], in assay [3], in assay [4], in [5], in assay [6] and in assay [7] was “inactive” each time. For the same compound, the Potency entry in [8], in assay [9], in [12], in assay [13], in assay [14] and in assay [15] was “inactive” throughout. Also, the Potency entry in assay [18] and in [19] was “inactive” each time.
In the case of `COCc1c(C(C)C)nc(C(C)C)c(/C=C/[C@@H](O)C[C@@H](O)CC(=O)O)c1-c1ccc(F)cc1`, the Potency entry in [1], in assay [2], in assay [3], in assay [4], in assay [5] and in [6] was “inactive” in each case. Also, the Potency entry in assay [7], in [8], in [9], in [16], in assay [17] and in [18] was “inactive” throughout. Besides, in assay [19], the Potency entry is “inactive”.
For `NS(=O)(=O)c1cc(C(=O)O)c(NCc2ccco2)cc1Cl`, the Potency result in [1], in assay [2], in assay [3], in assay [4], in assay [20] and in assay [14] was “inactive” throughout. Also, the Potency result in assay [15], in assay [17], in [18] and in assay [19] was “inactive” in each case.
With `CC(C)=CCC/C(C)=C/C=O`, the Potency result in assay [1], in [2], in assay [3], in assay [4], in assay [5] and in assay [6] was “inactive” in each case. In addition, the Potency result in assay [7], in assay [8], in assay [9], in assay [10], in [11] and in assay [12] was “inactive” in each case. Further, the Potency result in assay [14], in assay [15], in assay [16], in assay [17], in assay [18] and in [19] was “inactive” each time.
